Measured potencies and affinities stand elsewhere. A number with no mark means an inactive call. The source made the active and inactive calls.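 Rule for the calls: active = a dose-response fit showing signal loss, with half-maximal concentration no higher than twice the top tested dose; inconclusive = flat fit between 30% and 70% signal loss, or poor fit; inactive = the rest.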

The assay in a line: viability loss in HepG2 hepatoma cells – cell-based, cherry-picks, set 2, cytotoxicity control, dose response (AID 687002). Conditions: ATP luminescence (CellTiter-Glo), 48 h; series mostly up to 26 µM; activity change, negative = cytotoxicity: at the top concentration. (In general: ATP-based viability assays read luminescence as a measure of living cells.)
For `COc1ccccc1NC(=O)c1cn(C)c(=O)c2cc(OC)c(OC)cc12`, the “activity change, negative = cytotoxicity” value was 1.35%.

With `N#Cc1ccc(C23CC4(C2)[C@H](CN(Cc2ccc(C(F)(F)F)cc2)[C@@H]4c2ccccc2)C3c2ccccc2)cc1` (some centres undefined), the “activity change, negative = cytotoxicity” value was 5.28%.

Turning to `COc1cccc(S(=O)(=O)Nc2ccc3c(c2)[C@H]2C[C@@H](CC(=O)NC4CCCCC4)O[C@@H](CO)[C@H]2O3)c1`, the “activity change, negative = cytotoxicity” value is 0.802% [at 23.5 µM].

As to `C[C@H](CO)N1C[C@H](C)[C@@H](CN(C)Cc2ccc(Oc3ccccc3)cc2)Oc2ccc(NC(=O)Nc3ccc4c(c3)OCO4)cc2C1=O`, the “activity change, negative = cytotoxicity” value is -1.51%.

Take `COc1ccc(NC(=O)c2cn(C)c(=O)c3cc(OC)c(OC)cc23)c(OC)c1`: the “activity change, negative = cytotoxicity” value is -7.03%.

Take `CNC[C@H]1Oc2ncc(C#CCC(C)C)cc2C(=O)N([C@H](C)CO)C[C@H]1C`: the “activity change, negative = cytotoxicity” value was 7.79%.

Turning to `Cc1ccccc1NC(=O)C(NC1CCCCC1)C(C)C` (centres undefined), the “activity change, negative = cytotoxicity” value is 9.88%.

Take `C[C@H]1CN([C@@H](C)CO)C(=O)c2cc(C#CC3(O)CCCC3)cnc2O[C@@H]1CN(C)Cc1cccnc1`: the “activity change, negative = cytotoxicity” value is -6.45%.

With `CO[C@@H]1CN(C)C(=O)c2ccc(NS(=O)(=O)c3ccc(Oc4ccccc4)cc3)cc2OC[C@H](C)NC[C@H]1C`, the “activity change, negative = cytotoxicity” value was -6.04%.

On to `CCCNC(=O)[C@H]1[C@H](CO)[C@H]2Cn3c(cccc3=O)[C@@H]1N2C(=O)Nc1cc(F)ccc1F`, for which the “activity change, negative = cytotoxicity” value was 6.89%.

For the compound `O=C(COc1ccc2c(c1)CCC2)NCc1ccccc1`, the “activity change, negative = cytotoxicity” value is 1.53%.

With `COC(=O)C1=C(C)N(Cc2ccccc2)C(=O)N[C@H]1c1cccc(F)c1`, the compound was classed as inactive.

Regarding `Cc1cccc(C)c1NC(=O)C1(NC(=O)C2CCC(=O)N2)CCCCC1` (centres undefined), the “activity change, negative = cytotoxicity” value is 7.97%.

For the compound `C[C@@H]1CN([C@@H](C)CO)C(=O)c2cc(NC(=O)C3CC3)ccc2O[C@H]1CN(C)Cc1ccc2c(c1)OCO2`, the “activity change, negative = cytotoxicity” value is 6.81%.

In the case of `COc1cccc(NC(=O)CN2CCN(S(=O)(=O)c3ccc(C(C)C)cc3)CC2)c1`, the “activity change, negative = cytotoxicity” value is -4.82%.

Turning to `Cc1cccc(OCC(=O)NCc2ccc(F)cc2)c1`, the “activity change, negative = cytotoxicity” value is -8.08%.

For `COc1ccc(N2CCN(C(=O)CSc3ncnc4c3cnn4-c3ccccc3C)CC2)cc1`, the “activity change, negative = cytotoxicity” value is -6.86%.

As to `Cc1ccc(S(=O)(=O)N2CC[C@@H]3[C@H](CO)Nc4ccc(-c5ccccc5F)cc4[C@@H]32)cc1`, the “activity change, negative = cytotoxicity” value was 10.3%.

Consider `C/C=C/c1ccc([C@@H]2[C@@H](C#N)N(S(=O)(=O)c3cccc(F)c3)[C@@H]2CO)cc1`, for which the “activity change, negative = cytotoxicity” value was 1.06%.

In the case of `COc1cccc(S(=O)(=O)Nc2ccc3c(c2)OC[C@@H](C)NC[C@H](C)[C@@H](OC)CN(C)C3=O)c1`, the “activity change, negative = cytotoxicity” value was -3.68%.

For the compound `C[C@H](CO)N1C[C@H](C)[C@H](CN(C)C(=O)NC2CCCCC2)OCCCC[C@H](C)Oc2ccc(NS(=O)(=O)c3cn(C)cn3)cc2C1=O`, the “activity change, negative = cytotoxicity” value is -1.42%.

As to `CCNC(=O)CN(c1ccccc1)S(=O)(=O)c1ccc(Cl)cc1`, the “activity change, negative = cytotoxicity” value is -7.75%.

Turning to `Fc1ccccc1CNC(=S)NCc1ccc(Cl)cc1`, the “activity change, negative = cytotoxicity” value was -15.8%.

`O=C(CN(c1ccc(F)cc1)S(=O)(=O)c1ccccc1)NC1CC2CCC1C2` (centres undefined): the “activity change, negative = cytotoxicity” value is -16.9%.

For the compound `O=C(C[C@@H]1CC[C@H](NC(=O)Cc2ccccn2)[C@@H](CO)O1)NCCc1ccccc1`, the “activity change, negative = cytotoxicity” value is -2.79%.

As to `COc1ccc(NC(=O)CSc2ncnc3c2cnn3Cc2ccccc2)cc1`, the “activity change, negative = cytotoxicity” value is 11.1%.

Consider `CC(C)(C)SCCNC(=O)CN(c1ccccc1)S(=O)(=O)c1ccccc1`, for which the “activity change, negative = cytotoxicity” value is -1.15%.

On to `Cc1ccc(-n2ncc3c(SCC(=O)NNC(=O)C(C)C)ncnc32)cc1`, for which the “activity change, negative = cytotoxicity” value was -1.69%.

With `Cc1cc(C)c(NC(=O)CN2CCN3CCCC3C2)c(C)c1` (centres undefined), the “activity change, negative = cytotoxicity” value was -4.59%.

As to `COc1ccc(CN(C)C[C@@H]2Oc3ccc(NS(C)(=O)=O)cc3CC(=O)N([C@H](C)CO)C[C@H]2C)cc1`, the “activity change, negative = cytotoxicity” value is 12.1% [at 23.5 µM].

With `CC(C)NC(=O)Nc1ccc2c(c1)C(=O)N([C@H](C)CO)C[C@H](C)[C@H](CN(C)Cc1ccncc1)OCCCC[C@H](C)O2`, the “activity change, negative = cytotoxicity” value is 4.36%.

For `COc1ccc(CN(C)C[C@@H]2Oc3ccc(NC(=O)C4CC4)cc3C(=O)N([C@@H](C)CO)C[C@H]2C)cc1`, the “activity change, negative = cytotoxicity” value is 5.77% [at 23.5 µM].

Regarding `CC(NC(=O)COc1ccccc1Cl)c1ccccc1` (centres undefined), the “activity change, negative = cytotoxicity” value is 8.56%.

For the compound `Cc1cccc(C)c1NC(=O)CN(C)C(=O)CC1CC2CCC1C2` (centres undefined), the “activity change, negative = cytotoxicity” value is 0.175%.

On to `COc1ccc(C2CC(c3cccs3)=NN2C(=O)c2ccco2)cc1OC` (centres undefined), for which the “activity change, negative = cytotoxicity” value is -2.37%.

With `Cc1cccc(-c2ccc([C@@H]3[C@@H](CO)N4CCCCN(S(=O)(=O)c5ccccc5C)C[C@@H]34)cc2)c1`, the “activity change, negative = cytotoxicity” value was 11.2%.

Turning to `Cc1c(C(=O)NC(=S)Nc2ccc(N3CCOCC3)cc2)cccc1[N+](=O)[O-]`, the “activity change, negative = cytotoxicity” value was -12%.

On to `Cc1c(Cl)cccc1NC(=O)C1NC(=O)CC1c1ccccc1` (centres undefined), for which the “activity change, negative = cytotoxicity” value is 1.88%.

As for `O=c1nc(-c2ccccc2)c2ccccc2[nH]1`, the “activity change, negative = cytotoxicity” value was 1.9%.
